Screening data (PubChem BioAssay)
miR-122 inh – miR-122 suppressors via Renilla sensor increase, primary screen, cell-based, Huh7 psiCHECK-miR122, Renilla luciferase, single point | 340,000 compounds, 0.14% hits | activation, % at 12.5 µM | AID 623901, 2012 | 48 h;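 active = mean activation of 30% or more, with every replicate also reaching 30%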;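 note: 0% = median of neutral control wells and 100% = median of positive control wells; higher luciferase signal means stronger suppression of miR-122 activity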
* hit, by the source's call. Only a selection was taken, and hits are over-represented in it overall.

SMILES	miR-122 inh
COc1ccccc1S(=O)(=O)N(C)C[C@@H]1Oc2cc(/C=C/c3ccccc3)ccc2S(=O)(=O)N([C@H](C)CO)C[C@@H]1C	7.8
C[C@@H]1CN([C@@H](C)CO)S(=O)(=O)c2ccc(Br)cc2O[C@H]1CN(C)Cc1cccc(F)c1	6.8
CC(=O)Nc1ccc2c(c1)C(=O)N(C)[C@@H]1CC[C@@H](CC(=O)NCc3ccc(Cl)cc3)O[C@H]1CO2	67.5*
Cc1cc(C(=O)Nc2ccc3c(c2)C(=O)N(C)[C@@H]2CC[C@@H](CC(=O)N[C@H](C)c4ccccc4)O[C@H]2CO3)no1	33.3*
C[C@@H]1CN([C@H](C)CO)S(=O)(=O)c2ccc(C3=CCCCC3)cc2O[C@@H]1CN(C)C(=O)Nc1ccc2c(c1)OCO2	31.8*
COC1=CC(=O)C=C(OC)C1=O	57.3*
C[C@H]1CN([C@@H](C)CO)C(=O)c2cc(-c3cncnc3)cnc2O[C@H]1CN(C)Cc1ccccc1	-2.7
Cc1ccc(S(=O)(=O)N(C)C[C@@H]2Oc3ncc(C#CCC(C)C)cc3C(=O)N([C@H](C)CO)C[C@@H]2C)cc1	-7.2
C[C@@H]1CN([C@H](C)CO)S(=O)(=O)c2ccc(C#Cc3ccncc3)cc2O[C@H]1CN(C)C(=O)C1CCCCC1	-32.5
CCC(=O)N(C)C[C@H]1Oc2ncc(C#CCC3CCCC3)cc2C(=O)N([C@@H](C)CO)C[C@@H]1C	7.0
C[C@H]1CN([C@@H](C)CO)C(=O)c2cc(C#CC(C)(C)O)cnc2O[C@@H]1CN(C)C(=O)C1CC1	-1.9
CCCC#Cc1cnc2c(c1)C(=O)N([C@@H](C)CO)C[C@@H](C)[C@@H](CN(C)Cc1cccnc1)O2	4.8
C[C@@H]1CN([C@H](C)CO)S(=O)(=O)c2ccc(-c3ccncc3)cc2O[C@@H]1CN(C)C(=O)C1CC1	5.7
COCC#Cc1cnc2c(c1)C(=O)N([C@@H](C)CO)C[C@H](C)[C@H](CN(C)C(=O)Cc1ccccc1)O2	-0.1
C[C@@H]1CN([C@@H](C)CO)C(=O)c2cccc(NC(=O)c3ccncc3)c2O[C@@H]1CN(C)C	-112.0
COc1cccc(-c2cnc3c(c2)C(=O)N([C@H](C)CO)C[C@H](C)[C@H](CN(C)C(=O)Nc2ccccc2F)O3)c1	2.5
C[C@H](CO)N1C[C@H](C)[C@H](CN(C)S(=O)(=O)c2cccc(F)c2)Oc2ncc(C#Cc3ccc(C(F)(F)F)cc3)cc2C1=O	8.4
CCCNC(=O)N(C)C[C@@H]1Oc2cc(C#Cc3cccc(F)c3)ccc2S(=O)(=O)N([C@@H](C)CO)C[C@@H]1C	-4.2
Cc1cc(C(=O)Nc2ccc3c(c2)C(=O)N(C)[C@H]2CC[C@H](CC(=O)N[C@@H](C)c4ccccc4)O[C@H]2CO3)no1	50.0*
C[C@@H]1CN([C@@H](C)CO)C(=O)c2cc(-c3cccc(F)c3)cnc2O[C@H]1CN(C)Cc1ccncc1	-2.0
C[C@H]1CN([C@@H](C)CO)C(=O)c2cc(-c3cccc(F)c3)cnc2O[C@H]1CN(C)C(=O)Nc1ccccc1F	1.6
C[C@@H]1CN([C@H](C)CO)S(=O)(=O)c2ccc(-c3ccccc3)cc2O[C@@H]1CN(C)Cc1cncnc1	-9.1
COc1ccccc1C#Cc1ccc2c(c1)O[C@H](CN(C)Cc1ccncc1)[C@@H](C)CN([C@H](C)CO)S2(=O)=O	1.9
CC(C)C#Cc1cnc2c(c1)C(=O)N([C@@H](C)CO)C[C@@H](C)[C@H](CN(C)C(=O)CC1CC1)O2	-15.6
COc1cccc(C#Cc2ccc3c(c2)O[C@H](CN(C)C(=O)c2ccccn2)[C@H](C)CN([C@H](C)CO)S3(=O)=O)c1	5.9
SMILES	miR-122 inh
O=C(NCCCN1CCN(Cc2ccccc2)CC1)c1nnc(Cc2c(F)cccc2Cl)o1	-103.3
C[C@@H]1CN([C@@H](C)CO)S(=O)(=O)c2ccc(-c3cncnc3)cc2O[C@H]1CN(C)C(=O)Cc1ccncc1	2.7
COc1cccc(C(=O)Nc2ccc3c(c2)C(=O)N(C)[C@H]2CC[C@H](CC(=O)NCc4ccc(F)cc4)O[C@@H]2CO3)c1	53.3*
CCC(=O)N(C)C[C@H]1Oc2ncc(C#C[C@@H](C)O)cc2C(=O)N([C@H](C)CO)C[C@@H]1C	-4.2
CO[C@H]1CN(C)C(=O)c2ccc(NC(=O)c3ccccc3)cc2OC[C@H](C)N(C)C[C@H]1C	-1.6
CCCC#Cc1cnc2c(c1)C(=O)N([C@H](C)CO)C[C@H](C)[C@H](CN(C)C(=O)C1CC1)O2	-11.6
CCC(=O)Nc1ccc2c(c1)C(=O)N(C)C[C@@H](OC)[C@H](C)CN(C(C)=O)[C@H](C)CO2	-3.6
CCCC(=O)Nc1ccc2c(c1)OC[C@@H](C)N(C)C[C@H](C)[C@H](OC)CN(C)C2=O	0.6
COCCNC(=O)C[C@@H]1CC[C@H]2[C@@H](COc3ccc(NC(C)=O)cc3C(=O)N2C)O1	-183.3
CCS(=O)(=O)Nc1ccc2c(c1)C(=O)N(C)[C@@H]1CC[C@@H](CC(=O)NCCCN3CCOCC3)O[C@H]1CO2	67.5*
C/C=C/c1ccc2c(c1)O[C@H](CN(C)S(=O)(=O)c1ccccc1OC)[C@H](C)CN([C@H](C)CO)S2(=O)=O	-54.7
Cc1ccc(S(=O)(=O)N(C)C[C@@H]2Oc3cc(C#CC4CCCC4)ccc3S(=O)(=O)N([C@@H](C)CO)C[C@H]2C)cc1	1.9
COc1ccccc1-c1cnc2c(c1)C(=O)N([C@H](C)CO)C[C@H](C)[C@@H](CN(C)CC1CCCC1)O2	3.3
C[C@H](CO)N1C[C@H](C)[C@H](CN(C)C)Oc2ncc(C#CC3CC3)cc2C1=O	0.5
CC(C)CC#Cc1cnc2c(c1)C(=O)N([C@H](C)CO)C[C@@H](C)[C@H](CN(C)C(=O)C1CCCCC1)O2	2.9
COC(=O)C[C@H]1CC[C@H]2[C@H](COc3ccc(NC(=O)Nc4ccccc4C)cc3C(=O)N2C)O1	-116.7
COc1ccc(NC(=O)N(C)C[C@H]2Oc3ncc(C4=CCCC4)cc3C(=O)N([C@@H](C)CO)C[C@@H]2C)cc1	1.7
C[C@@H]1CN([C@H](C)CO)S(=O)(=O)c2ccc(Br)cc2O[C@@H]1CN(C)S(C)(=O)=O	-3.1
COCC#Cc1ccc2c(c1)O[C@@H](CN(C)Cc1cncnc1)[C@@H](C)CN([C@@H](C)CO)S2(=O)=O	-3.6
O=C(CCCCCN1C(=O)c2ccccc2C1=O)NCc1ccccn1	35.5*
Cc1ccsc1/C=N/NC(=O)CSCc1ccc(Cl)cc1	35.8*
C/C=C/c1cnc2c(c1)C(=O)N([C@@H](C)CO)C[C@H](C)[C@@H](CN(C)C(=O)Nc1ccccc1F)O2	-2.8
COc1ccccc1N(CC(=O)N1CCCCC1C)S(=O)(=O)c1ccc(Cl)cc1 (stereo not drawn)	-128.3
CCCNC(=O)N(C)C[C@H]1Oc2cc(C#CC(C)C)ccc2S(=O)(=O)N([C@H](C)CO)C[C@@H]1C	-44.0
C[C@@H](O)C#Cc1ccc2c(c1)O[C@@H](CN(C)C(=O)Cc1ccccn1)[C@@H](C)CN([C@@H](C)CO)S2(=O)=O	3.1
CO[C@H]1CN(C)C(=O)c2ccc(NC(=O)Nc3cccc(F)c3)cc2OC[C@@H](C)N(C)C[C@H]1C	-1.6
Cc1ccc(-c2ccc3c(c2)O[C@H](CN(C)Cc2ccc(F)cc2)[C@@H](C)CN([C@H](C)CO)S3(=O)=O)cc1	-98.2
